Assay outcomes deposited in PubChem BioAssay by National Center for Advancing Translational Sciences (NCATS).
D1 ag – activates the human D1 dopamine receptor | hit rate 1% among 360,000 | activation, % at 2 µM | HEK293 T-REx D1 cells, calcium flux, agonist mode; in the data active means activation above about 30%
Target sequence (P21728 whole entry, looked up): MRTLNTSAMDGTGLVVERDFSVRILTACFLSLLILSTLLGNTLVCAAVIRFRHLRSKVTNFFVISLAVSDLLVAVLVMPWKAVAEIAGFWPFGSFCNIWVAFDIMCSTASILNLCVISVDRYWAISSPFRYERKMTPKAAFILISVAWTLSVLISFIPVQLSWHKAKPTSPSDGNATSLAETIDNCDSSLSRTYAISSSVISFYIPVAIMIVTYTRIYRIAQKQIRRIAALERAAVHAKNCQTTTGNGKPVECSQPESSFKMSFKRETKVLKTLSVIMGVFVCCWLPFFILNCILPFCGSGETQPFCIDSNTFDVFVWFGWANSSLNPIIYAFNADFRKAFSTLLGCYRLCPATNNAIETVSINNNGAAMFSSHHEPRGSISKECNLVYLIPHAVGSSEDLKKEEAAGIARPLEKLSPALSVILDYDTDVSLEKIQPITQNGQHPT
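Inducible HEK293 T-REx D1 cells, force-coupled to calcium signalling, were plated at 4000 cells/well with tetracycline and held overnight at 30 C. After no-wash calcium dye loading, compound-evoked calcium rise over 180 s flagged agonists.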
TRPV1 ag – agonists of human vanilloid receptor 1 (TRPV1); AID 540275; TRPV1-expressing cells, Fluo-8 calcium influx, agonist mode; Q8NER1; hit rate 0.19% among 320,000; activation, % at 8.33 µM; in the data active means activation above about 80%; inconclusive means between about 30% and that limit
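Fluo-8 calcium influx in TRPV1-expressing cells, kinetic read (ex 480/em 520 nm). Compound added and read 3 min for agonist activity, followed by capsaicin at EC20 final and 2 min further read for enhancement.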
TRPV1 potentiator – human TRPV1 potentiation; Q8NER1; TRPV1-expressing cells, Fluo-8 calcium influx, capsaicin EC20 potentiation; potentiation, % at 8.33 µM; hit rate 0.02% among 320,000; in the data active means potentiation above about 80%; inconclusive means between about 30% and that limit
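TRPV1-expressing cells were cultured overnight at 35.5C and loaded with Fluo-8 calcium dye for 40 to 90 min at room temperature. After a 10 s baseline, compound was added and calcium influx was read kinetically for 3 min (ex 480/em 520 nm).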
D1 antagonist – antagonists of human D1 dopamine receptor. activity change, negative = inhibition, % at 10 µM. hit rate 3.2% among 360,000. HEK293 TREx D1 cells, calcium flux, dopamine EC80; stronger effect = lower value. P21728. AID 504652; in the data active means activity change below about -30%
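Tetracycline-induced HEK293 T-REx cells with force-coupled D1 receptor were loaded with a no-wash calcium dye. Compound was added after a 10 s baseline and read kinetically for 180 s; EC80 dopamine was then added and calcium flux followed another 180 s.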
D1 potentiator – potentiators of human D1 dopamine receptor; P21728; HEK293 TREx D1 cells, calcium flux, dopamine EC20 potentiation; potentiation, % at 10 µM; hit rate 0.036% among 360,000; AID 504651; in the data active means potentiation above about 30%
A number is an active result; n = inactive; u = inconclusive; x = no result shown. In the library only some 4.2% were active in any assay of this set; here they are far more common.

SMILES	D1 ag	TRPV1 ag	TRPV1 potentiator	D1 antagonist	D1 potentiator
C/C(N)=C(/C#N)C(=O)CSc1nnc(-c2ccc(OC(F)F)cc2)o1	n	n	n	-37	n
COc1ccccc1N1CCN(c2ncnc3c2c(-c2ccccc2)cn3-c2cccc(C)c2)CC1	n	x	x	n	n
CCCS(=O)(=O)N1CCCC(C(=O)NCCc2ccc(Cl)cc2)C1 (stereo not given)	n	n	n	-30.8	n
CC1(C)CC(O)C(C)(C)N1O (stereo not given)	36.5	n	n	n	n
CCCCCCCCCCOC(=O)Cn1c(COc2ccccc2)[n+](C)c2ccccc21	124.1	n	n	-41.8	n
c1ccc(CCn2c(SCc3ccccc3)nnc2-c2ccncc2)cc1	34.7	n	n	n	n
O=C(NC(=S)Nc1ccc(Br)c(Cl)c1)C1CC1	n	n	n	-35.8	n
COc1cc(Cl)c(NS(=O)(=O)c2ccc3c(c2)CC(C)N3C(=O)C2CCC2)c(OC)c1 (stereo not given)	n	x	x	-31	n
O=C(COC(=O)c1ccc(Cl)cc1)NC1CCCCCC1	n	n	n	n	x
Cc1nc2ccccc2n1CC(O)COc1ccc(Br)cc1 (stereo not given)	n	n	n	n	n
CCC1Sc2ccccc2N(CC(=O)NC2CC2)C1=O (stereo not given)	n	n	n	-74.1	n
COc1ccc(/C=C2\CCCc3c2nc2ccccc2c3C(=O)OCC(=O)c2c(N)n(C)c(=O)n(C)c2=O)cc1	n	n	n	-40	n
Cc1ccc(-c2nnc(SCC#N)n2N)cc1	n	n	n	-32.9	n
CCCCCCCCCCOC(=O)Cn1c(COc2ccc(Cl)cc2)[n+](C)c2ccccc21	136.7	n	n	-41.8	n
O=C(C1CCN(c2ncnc3c2nc2n3CCCCC2)CC1)N1CCN(c2ccccc2)CC1	n	x	x	n	n
NC(=S)Cc1ccc(Cl)cc1Cl	n	n	u	n	n
CC(C)OCCCn1c(=O)c2ccccc2n2c(-c3ccc(F)c(F)c3)nnc12	n	x	x	n	n
Cc1ccccc1C(=O)Nc1ccc(CN2CCOCC2)cc1	n	n	n	n	n
CCC1CCCCN1S(=O)(=O)c1ccc(NC(=O)c2ccncc2)cc1 (stereo not given)	n	n	n	-34	n
COc1ccc(C)cc1Nc1n[n+](-c2ccccc2)c(-c2cc(OC)c(OC)cc2Br)s1	n	n	n	n	n
CCc1ccc(C(=O)Cn2ncc(Cl)c(Cl)c2=O)cc1	n	u	n	-30.7	n
COc1ccccc1NC(=O)c1c(C)cc(C)nc1SCC(=O)Nc1ccc(C)c(C)c1	n	x	x	n	n
CCOc1ccc(C(=O)Nc2ccc(N3CCN(C)CC3)cc2)cc1	n	n	n	n	n
Cc1ccc(-c2nnc(SCC(=O)NC3CCCC3)nc2-c2ccc(C)cc2)cc1	n	x	x	n	n
COc1cccc(-n2c(SCC(=O)N3CCCc4ccccc43)nc3c([nH]c4ccccc43)c2=O)c1	n	x	x	-35	n
SMILES	D1 ag	TRPV1 ag	TRPV1 potentiator	D1 antagonist	D1 potentiator
CSc1ccc(CNC(=O)CCn2c(=O)c3cccn3c3ccc(F)cc32)cc1	n	x	x	n	n
Cc1cc2nc3c(=O)n(C)c(=O)n(C)c3nc2cc1N=CN(C)C	46	x	x	n	n
CCCCOC(=O)Cn1c(=O)n(CC(=O)OCCCC)c2ccccc21	n	n	n	n	n
CC1CCCCC1NS(=O)(=O)c1ccc(S(=O)(=O)N2CCN(CCC#N)CC2)cc1 (stereo not given)	n	n	n	-35	n
COc1ccccc1N1CCN(C(=O)Nc2ccc(F)c(Cl)c2)CC1	n	u	n	-57	n
CCCOC(=O)c1ccc(NC(=O)/C=C/c2cccs2)cc1	n	u	n	-43	n
Cc1cc(C)cc(NC(=O)CCCN2C(=O)COc3ccc(C)cc32)c1	n	x	x	n	n
O=C(Nc1ccc(Cl)c(Cl)c1)Nc1ccccc1O	n	u	n	-37.3	n
CC(=O)Nc1ccc(NC(=O)C(C)OC(=O)c2ccc(N(C)C)cc2)cc1 (stereo not given)	n	n	n	n	x
CCN(CCCNC(=O)Cn1ncc2c(=O)oc3ccccc3c21)c1cccc(C)c1	n	x	x	-36.9	n
CCOC(=O)c1sc(=S)n(-c2cccc(C(F)(F)F)c2)c1SC	n	n	n	-32	n
CNC(=O)c1csc(-c2ccncc2)n1	n	n	n	n	n
CC(CN1c2ccccc2Sc2ccccc21)N(C)C (stereo not given)	n	n	n	n	n
CC1=NN(c2ccccc2)C(=O)/C1=C/N(C)C	n	n	n	n	n
CC(=O)c1sc(NC(=O)C2(F)C(F)(F)C(F)(F)C(F)(F)C(F)(F)C2(F)F)nc1C	n	n	n	-35	n
O=C(CCNS(=O)(=O)c1ccc2c(c1)CCN2C(=O)C1CC1)Nc1ccc(F)cc1F	n	x	x	n	n
COc1ccc(C(CCN2CCN(c3ccccc3)CC2)c2c(OC)cc(OC)c3c(-c4ccccc4)cc(=O)oc23)cc1 (stereo not given)	n	n	n	-42	n
Cc1ccccc1Cn1c(=O)n(CCCCC(=O)NCc2ccc3c(c2)OCO3)c(=O)c2ccccc21	n	x	x	n	n
CCCN(CCC)CC(O)COc1ccc2c(c1)OCO2 (stereo not given)	n	n	n	-45	n
O=C(NCc1ccc(Cl)cc1Cl)c1cccc(N2CCCS2(=O)=O)c1	n	x	x	n	n
COc1cc(OC)c(NC(=O)c2ccco2)cc1Cl	n	n	n	n	n
COc1ccc(C2=C(C)C(=NCCCN3CCN(c4cc(C)ccc4C)CC3)NS2(=O)=O)cc1	n	x	x	n	n
COc1ccc(Cn2c(C(=O)O)c(CNCc3ccc(SC)cc3)c3ccc(OC)cc32)cc1	n	x	x	n	n
CNC(=O)c1csc(-c2ccc(Cl)cc2)n1	n	84	n	n	n
COc1ccc(C(=O)c2cc3c(cc2[N+](=O)[O-])OCCO3)cc1	n	n	n	-32	n
SMILES	D1 ag	TRPV1 ag	TRPV1 potentiator	D1 antagonist	D1 potentiator
CCOC(=O)CNC(c1ccccc1)c1cc(Br)ccc1NC(=O)c1ccc(Cl)cc1 (stereo not given)	n	x	x	n	n
Cc1ccc(NC(=O)CC2Oc3ccccc3NC2=O)cc1C (stereo not given)	n	x	x	n	n
Cc1ccc(C)c(NC(=O)C2CCCN(c3nc4ccccc4s3)C2)c1 (stereo not given)	n	x	x	n	n
Cc1nc2ccccn2c(=O)c1CCN1CCC(C(=O)c2ccc(F)cc2)CC1	n	n	n	-34	n
COc1cccc(NS(=O)(=O)c2ccc3c(c2)CCCN3C(=O)C2CCC2)c1	n	x	x	-52	n
COc1ccc(Nc2ncnc3ccccc23)cc1	n	u	n	n	n
C#CCOCCOCCOCCNc1nc(N2CCN(C(=O)CCCCCCCCCCNC(=O)Cn3cc(CCCCCN)nn3)CC2)nc(N2CCN(C(=O)CCCCCCCCCCNC(=O)Cn3cc(CCCCCN)nn3)CC2)n1	38	n	n	n	53
